Hits are enriched below; roughly 19% of the tested compounds scored in any of these assays.
DT40 TDP1 CPT – growth inhibition of DT40 Tdp1-/-;hTDP1 cells with camptothecin (screen for TDP1 inhibitors). chicken DT40 Tdp1-/-;hTDP1 cells + 20 nM CPT, ATP luminescence, 48 h. 420,000 compounds, 12% hits. Potency, µM (doses to about 46.2 µM), for inactives: at the top dose activity change, negative = growth inhibition, most hits filed as inhibitors; also: potency is read from the fitted curve at half-maximal effect; nearly all actives have a fitted effect of over 55% in size
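Chicken DT40 Tdp1-/- cells stably complemented with human TDP1 were seeded at 400 cells/well in medium containing 20 nM camptothecin, exposed to pin-transferred compounds, and grown at 37 °C for at least 48 hr. Viability was read as ATP luminescence.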
ELG1 DNA repair – blocks ELG1-dependent DNA repair in HEK293T cells; HEK293T ELG1-luciferase reporter, luminescence, 16 h; DNA damage induced by 5-fluorouridine; AID 504467; Potency, µM (doses to about 46.1 µM), for the others: at the top dose activity change, negative = inhibition, actives largely listed as inhibitors; 330,000 compounds, 2.3% hits; also: potency is read from the fitted curve at half-maximal effect; nearly all actives have a fitted effect of over 55% in size
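Overnight (16 hr) co-exposure of 2,000 cells/well to 5-fluorouridine and compound at 37 °C preceded detection. Luciferase was quantified via ONE-Glo luminescence; loss of signal denotes inhibition.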
HT1080NT lethal – kills 2HG-producing HT-1080-NT fibrosarcoma cells. 360,000 compounds, 1.6% hits. HT-1080-NT fibrosarcoma viability, CellTiter-Glo ATP luminescence, 48 h. Potency, µM (series often up to 46.1 µM), for inactives: top-dose activity, negative = less viability, most hits filed as cytotoxic. AID 686970;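 also: NT is the 2HG producing partner of a matched IDH1 knockdown line; potency is read from the fitted curve at half-maximal effect; 0% = DMSO-treated cells and -100% = media-only wells without cells; nearly all actives have a fitted effect of over 55% in size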
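HT-1080-NT fibrosarcoma cells (2HG-overproducing), 750 cells/well in RPMI with 5% FBS, dosed after 2 h and incubated 48 h at 37C. CellTiter-Glo luminescence normalized to DMSO and no-cell wells; concentration-response curves fitted and classed.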
TDP1 cell noCPT – qHTS for Inhibitors of human tyrosyl-DNA phosphodiesterase 1 (TDP1): qHTS in cells in absence of CPT. DT40 Tdp1-/- hTDP1 cells, no CPT, ATP luminescence, 48 h. Potency, µM (highest dose often 46.2 µM), for the others: at the highest dose activity change, negative = growth inhibition, most hits filed as inhibitors. 420,000 compounds, 15% hits; also: potency is read from the fitted curve at half-maximal effect; nearly all actives have a fitted effect of over 55% in size
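Seeded 400 DT40-hTDP1 cells/well (vehicle DMSO, no 20 nM CPT); pinned compounds; ≥48 hr at 37 °C; CellTiter-Glo luminescence as viability measure.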
IL1B secr inh – inhibitors of inflammasome signaling (IL-1 beta secretion). THP-1 LPS/ATP IL-1B secretion, AlphaLISA, 16 h; stronger effect = lower value. 360,000 compounds, 4.7% hits. activity change, % at 57.5 µM; in the data active = activity change below about -50%; inconclusive = mostly about -30% to -49%
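Secreted IL-1B measured by AlphaLISA bead assay after 16 h compound exposure of THP-1 cells; compounds (final up to 57.5 uM) added 1 h before LPS (250 ng/mL) and ATP (1.25 mM) stimulation; lower signal means less secretion.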
HT1080 IDH1KD tx – HT-1080 IDH1 knockdown cell toxicity (counter line) | HT-1080 IDH1 knockdown viability, ATP luminescence, 48 h | Potency, µM (doses to about 46.1 µM), for inactives: at the top dose activity, negative = toxicity, usual class: cytotoxic | 360,000 compounds, 2% hits | AID 686971;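 also: potency is read from the fitted curve at half-maximal effect; 0% = DMSO wells and -100% = cell-free medium wells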
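HT-1080-IDH1KD cells (IDH1 knocked down), 750/well in RPMI with 5% FBS, treated with compound 48 h at 37 degrees C. Viability by CellTiter-Glo luminescence, normalised to DMSO and no-cell wells; concentration-response curves classed.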
Numbers without * were called inactive; ? = inconclusive; nt = no result given; [ ] = another dose, or the depositor's remark. Unless noted, calls follow the shape of the dose curve; as a rule, active = well fitted curve in the direction sought with a large enough effect; inconclusive = small, poorly fitted or top-dose-only effect, or another doubt; inactive = no such curve, though single readings can be large; an effect the other way counts as inactive or inconclusive. Unless noted, % is scaled to controls: 0 for no effect and ±100 for the full control effect.

SMILES	DT40 TDP1 CPT	ELG1 DNA repair	HT1080NT lethal	TDP1 cell noCPT	IL1B secr inh	HT1080 IDH1KD tx
CCC1CN(C(=O)NCc2cccc(OC)c2)c2ccccc2O1 (configuration not stated)	?	-9%	1%	15µM*	10	-5%
NC(=O)C[n+]1cccc2ccccc21	-2%	-1%	-4%	-17%	5	-5%
COc1cccc(NC(=O)CN(C)C(=O)c2cccc(S(=O)(=O)N3CCN(c4ccccc4)CC3)c2)c1	?	?	0%	-59%	-4	-7%
CCOC(=O)N1CCN(Cc2ccc(O)c3ncccc23)CC1	0.58µM*	8%	21µM*	0.65µM*	-9	6.5µM*
CN(C)CC/C=C1\c2cc(Cl)ccc2Sc2cc(F)c(F)cc21	?	nt	?	23µM*	-11	-17%
OC[C@@H]1CN(CCc2ccccc2)C[C@H](n2cnc3c(NCc4ccc(F)cc4)ncnc32)O1	?	nt	-26%	?	-4	0%
O=C(C1=C[C@@H](c2ccc(Br)cc2)C[C@@H](OCCCCO)O1)N1CCOCC1	8%	12%	6%	1%	24	3%
CCOC(=O)c1c(NC(C)=O)sc(/C(C)=N/Nc2ccc(C(=O)O)cc2)c1C	?	?	?	?	31	-14%
O=C(COC(=O)c1n[nH]c(=O)c2ccccc12)NC1CCCCC1	-3%	16%	1%[9.24 µM]	22%	-4	-7%
CCOC(=O)c1c(CSc2cccs2)n(C)c2cc(Br)c(O)c(CN(C)C)c12	16µM*	?	-18%	18µM*	-54*	?
CC(C)(C)NCC(O)Cn1cc(C=O)c2ccccc21 (configuration not stated)	-7%	3%	-6%	-1%	0	-1%
Cc1ccc(NC(=O)CSc2nsc(SCC(=O)Nc3ccc(C)cc3C)c2C#N)c(C)c1	?	7%	-1%	?	39	-18%
COc1ccc([N+](=O)[O-])cc1NC(=O)Cc1ccc(Cl)cc1	-18%	-21%	?	-22%	-4	?
CN(Cc1ccccc1)c1ccc(C(CC(N)=O)NC(=O)Cc2ccc(Br)cc2)cc1[N+](=O)[O-] (configuration not stated)	?	-19%	-19%	?	25	-15%
O=C(Nc1nnc(-c2ccccc2Cl)o1)c1ccco1	?	?	8.9µM*	?	-1	?
Cc1cc([N+](=O)[O-])nn1Cc1ccc(C(=O)N/N=C/c2ccc(F)cc2)cc1	3%	5%	-4%	-19%	nt	-7%
O=C1CSC(=S)N1N=Cc1ccc2c(c1)OCO2	?	nt	0%	?	-4	8%
C=C1C=C(C(F)F)n2ncc(C(=O)NCCc3ccc(Cl)cc3)c2N1	13µM*	nt	nt	?	nt	nt
Cc1c(CCOC(=O)c2cc([N+](=O)[O-])cc([N+](=O)[O-])c2)sc[n+]1CC(=O)c1ccc(Br)cc1	?	?	-1%	?	-97*	-21%
Cc1cccc(OC(=O)c2cc(-c3ccc4c(c3)OCCO4)on2)c1	-15%	nt	nt	-16%	nt	nt
Cc1ccc(C(=O)N2CC3(C(C)C)CN(C(=O)c4ccc(C)cc4)CC(C(C)C)(C2)C3=O)cc1	?	-7%	6%	15µM*	31	7%
O=C(CN1CCN(c2ccccn2)CC1)N(c1ccccc1)c1ccc2ccccc2c1	16µM*	?	-2%	18µM*	-15	-3%
COc1ccc(-n2ncc3c2CC(C)(C)CC3NC(=O)c2ocnc2C)cc1 (configuration not stated)	?	-5%	9%	-13%	-11	-1%
N#Cc1c(NC(=O)c2cnccn2)sc2c1CCCC2	9.2µM*	?	-20%	12µM*	-7	-24%
COc1ccc(C(=O)C[n+]2cc(Br)cc(Br)c2)cc1	-5%	nt	nt	3%	nt	nt
SMILES	DT40 TDP1 CPT	ELG1 DNA repair	HT1080NT lethal	TDP1 cell noCPT	IL1B secr inh	HT1080 IDH1KD tx
COc1ccc2c(c1)c(/C=N/Nc1ccc(C(=O)O)cc1)c(C)n2C	10%	?	11%	-15%	13	11%
O=C(c1ccc(S(=O)(=O)N2CCCC2)cc1)N1CCN(Cc2ccc3c(c2)OCO3)CC1	?	?	0%	16µM*	-19	-2%
Nc1nc2c(nnn2C2CC(O)C(CO)O2)c(=O)[nH]1 (configuration not stated)	29µM*	nt	?	?	26	5.2µM*
CC1=CN2C(=N)/C(=C/c3ccc(Sc4ccc(C)cc4)o3)C(=O)N=C2S1	?	26%	-17%	?	-58*	-25%
Cc1cc(C)c(C(=O)CC(=O)c2ccccc2Cl)c(O)c1	16µM*	-3%	-28%	10µM*	-6	?
O=C(CC1(O)C(=O)N(Cc2ccccc2)c2ccc(Br)cc21)c1ccccc1 (configuration not stated)	15µM*	nt	nt	5.8µM*	nt	nt
CCC(C)c1ccc(NC(=O)NCCN2CCCCC2)cc1 (configuration not stated)	?	0%	?	-25%	-52*	?
CC(=O)c1cccc(NS(=O)(=O)c2cc(-c3onc(C)c3C)ccc2C)c1	?	nt	nt	-20%	nt	nt
Cc1noc(C)c1CSCC(=O)N(C)CC(=O)Nc1ccccc1C(F)(F)F	9%	3%	9%	-4%	13	-2%
C=CCNc1nc(NC2CCN(C)CC2)c2cc(OC)c(OC)cc2n1	13µM*	nt	nt	?	nt	nt
Cc1c(NC(=O)[C@@H](NC(=O)c2ccc(Cl)c([N+](=O)[O-])c2)C(C)C)c(=O)n(-c2ccccc2)n1C	3%	21%	-2%	?	-94*	0%
Fc1cccc(Cc2c(-c3ccccc3)nc3ccc(Br)cn23)c1	?	nt	?	?	8	-30%
COC(=O)c1ccc(NC(=O)Cn2c(=O)oc3ccccc32)cc1	-14%	nt	nt	-6%	nt	nt
C[C@@H]1C(c2cccc(Cl)c2)=NN(c2ccc(Br)cc2)[C@H]1C(=O)N1CCOC1=O	?	-11%	?	?	-51*	?
CCOC(=O)c1cc(C)n(CC2CCC(C(=O)Nc3ccc(C(=O)OC)cc3)CC2)c1C (configuration not stated)	23µM*	nt	nt	18µM*	nt	nt
Cc1cccc(C(=O)NCC2Cc3cc(F)cc(-c4cnccn4)c3O2)n1 (configuration not stated)	3%[9.04 µM]	nt	nt	?	nt	nt

Screening data as filed in PubChem.
